The supplement of paper PMC11732987, “Enantioselective OTUD7B fragment discovery through chemoproteomics screening and high-throughput optimisation” (Communications Chemistry, 2025)

Experiments:
Experiment in all cases: log2 ratio of Biotin-Ahx-Ub-VS probe labelling (fragment/DMSO); higher = less target engagement (more negative = stronger competition), active = hit call of the paper (q ≤ 0.05, log2 ratio ≤ -1)
Conditions in all cases: compound concentration: 200 uM; treatment time: 3 h
USP42 = target: T1, USP42 (UniProt Q9H9J4)
T1 sequence (whole entry): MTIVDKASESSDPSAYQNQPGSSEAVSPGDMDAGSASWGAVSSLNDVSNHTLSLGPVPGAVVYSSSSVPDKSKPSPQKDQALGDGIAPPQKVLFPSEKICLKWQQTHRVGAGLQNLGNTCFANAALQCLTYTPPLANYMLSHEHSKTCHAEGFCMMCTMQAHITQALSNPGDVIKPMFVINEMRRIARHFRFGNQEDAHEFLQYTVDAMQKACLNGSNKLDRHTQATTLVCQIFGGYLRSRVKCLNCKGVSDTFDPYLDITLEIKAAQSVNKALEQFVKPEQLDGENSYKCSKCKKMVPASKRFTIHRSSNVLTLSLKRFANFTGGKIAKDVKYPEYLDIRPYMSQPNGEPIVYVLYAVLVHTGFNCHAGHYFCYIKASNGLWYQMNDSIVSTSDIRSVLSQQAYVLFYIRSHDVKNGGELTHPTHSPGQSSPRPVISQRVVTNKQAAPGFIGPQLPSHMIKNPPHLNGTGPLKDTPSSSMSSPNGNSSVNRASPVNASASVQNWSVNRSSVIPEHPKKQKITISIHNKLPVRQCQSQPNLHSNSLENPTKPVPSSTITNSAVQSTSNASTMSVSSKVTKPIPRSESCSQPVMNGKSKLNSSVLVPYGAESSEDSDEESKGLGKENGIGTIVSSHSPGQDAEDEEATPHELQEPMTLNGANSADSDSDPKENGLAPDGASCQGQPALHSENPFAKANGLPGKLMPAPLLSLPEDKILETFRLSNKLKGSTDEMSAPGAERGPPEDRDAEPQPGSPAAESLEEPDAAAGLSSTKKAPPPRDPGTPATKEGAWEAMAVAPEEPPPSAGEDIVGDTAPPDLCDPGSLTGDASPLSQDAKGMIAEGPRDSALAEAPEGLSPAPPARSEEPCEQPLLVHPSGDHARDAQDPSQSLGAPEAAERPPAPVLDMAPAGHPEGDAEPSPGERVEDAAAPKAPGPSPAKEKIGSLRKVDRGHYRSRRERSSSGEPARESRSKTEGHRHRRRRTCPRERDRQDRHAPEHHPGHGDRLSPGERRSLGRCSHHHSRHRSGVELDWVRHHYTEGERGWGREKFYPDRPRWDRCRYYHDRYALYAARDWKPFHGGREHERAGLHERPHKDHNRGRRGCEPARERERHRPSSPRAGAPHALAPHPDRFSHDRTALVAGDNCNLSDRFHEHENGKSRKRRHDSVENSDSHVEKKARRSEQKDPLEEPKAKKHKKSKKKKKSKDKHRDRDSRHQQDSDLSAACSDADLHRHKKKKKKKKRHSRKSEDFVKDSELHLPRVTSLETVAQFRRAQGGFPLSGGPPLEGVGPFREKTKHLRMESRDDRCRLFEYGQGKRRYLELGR
Method in brief: (§1)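 The table lists average log2 ratios of fragment over vehicle, from an unpaired t-test on global-median-normalised Spectronaut label-free quantities. Proteins with ≥2 unique peptides were used. Samples were HEK293T lysate (495 µg) treated in triplicate with fragment at 200 µM or vehicle for 3 h, then with Biotin-Ahx-Ub-VS (0.5 µM final) for 1 h, with labelled DUBs NeutrAvidin-enriched and run by diaPASEF LC-MS/MS.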

USP46 = USP46 (UniProt P62068)
Sequence of USP46 (P62068 whole entry): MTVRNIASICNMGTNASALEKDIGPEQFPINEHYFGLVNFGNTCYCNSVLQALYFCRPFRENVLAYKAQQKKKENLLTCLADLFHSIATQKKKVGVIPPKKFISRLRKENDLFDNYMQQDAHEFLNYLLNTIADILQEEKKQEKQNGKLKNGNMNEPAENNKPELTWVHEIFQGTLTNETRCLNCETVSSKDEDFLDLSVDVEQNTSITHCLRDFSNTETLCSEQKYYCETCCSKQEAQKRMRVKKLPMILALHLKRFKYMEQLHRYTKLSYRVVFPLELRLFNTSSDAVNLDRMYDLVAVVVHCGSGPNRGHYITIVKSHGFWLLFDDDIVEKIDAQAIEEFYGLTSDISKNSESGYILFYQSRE
Method in brief: as §1

USP47 = target: T2, USP47 (UniProt Q96K76)
T2 sequence (whole entry): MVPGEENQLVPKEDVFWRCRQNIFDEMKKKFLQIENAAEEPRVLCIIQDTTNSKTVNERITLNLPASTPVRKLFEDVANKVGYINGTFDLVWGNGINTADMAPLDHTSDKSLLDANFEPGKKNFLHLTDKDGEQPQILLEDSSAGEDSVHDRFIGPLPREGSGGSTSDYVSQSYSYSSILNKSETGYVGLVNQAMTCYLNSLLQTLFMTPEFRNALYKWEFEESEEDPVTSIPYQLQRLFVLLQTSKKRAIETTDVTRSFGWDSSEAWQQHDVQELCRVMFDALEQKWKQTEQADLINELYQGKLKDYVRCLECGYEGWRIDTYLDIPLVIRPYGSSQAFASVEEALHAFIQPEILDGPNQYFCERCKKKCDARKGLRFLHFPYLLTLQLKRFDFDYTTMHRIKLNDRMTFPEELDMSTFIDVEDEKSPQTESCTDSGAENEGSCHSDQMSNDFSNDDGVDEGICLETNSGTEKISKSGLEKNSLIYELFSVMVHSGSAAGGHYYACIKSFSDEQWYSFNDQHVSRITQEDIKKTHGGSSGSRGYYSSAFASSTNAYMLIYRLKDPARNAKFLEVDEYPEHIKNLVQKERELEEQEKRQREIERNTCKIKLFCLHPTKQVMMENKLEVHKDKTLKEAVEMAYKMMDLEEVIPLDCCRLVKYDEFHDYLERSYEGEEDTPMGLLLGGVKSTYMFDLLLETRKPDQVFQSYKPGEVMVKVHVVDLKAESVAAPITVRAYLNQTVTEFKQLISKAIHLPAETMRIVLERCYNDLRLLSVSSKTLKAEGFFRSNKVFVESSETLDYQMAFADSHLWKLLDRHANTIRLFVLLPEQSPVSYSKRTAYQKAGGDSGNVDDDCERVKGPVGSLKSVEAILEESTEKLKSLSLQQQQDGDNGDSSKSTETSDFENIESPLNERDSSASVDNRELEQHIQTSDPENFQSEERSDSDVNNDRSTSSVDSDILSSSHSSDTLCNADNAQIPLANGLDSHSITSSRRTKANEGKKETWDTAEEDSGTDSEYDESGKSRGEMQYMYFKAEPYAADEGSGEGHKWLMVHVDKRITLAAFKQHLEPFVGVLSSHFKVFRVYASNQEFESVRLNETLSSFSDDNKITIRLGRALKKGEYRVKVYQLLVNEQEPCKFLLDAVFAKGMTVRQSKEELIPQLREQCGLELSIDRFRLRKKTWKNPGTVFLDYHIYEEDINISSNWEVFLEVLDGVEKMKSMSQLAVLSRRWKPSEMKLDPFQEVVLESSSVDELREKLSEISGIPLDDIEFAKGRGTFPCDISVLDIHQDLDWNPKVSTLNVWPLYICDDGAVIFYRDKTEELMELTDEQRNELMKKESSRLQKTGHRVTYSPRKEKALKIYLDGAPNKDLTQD
Method in brief: as §1

USP48 = target: T3, USP48 (UniProt Q86UV5)
T3 sequence (whole entry): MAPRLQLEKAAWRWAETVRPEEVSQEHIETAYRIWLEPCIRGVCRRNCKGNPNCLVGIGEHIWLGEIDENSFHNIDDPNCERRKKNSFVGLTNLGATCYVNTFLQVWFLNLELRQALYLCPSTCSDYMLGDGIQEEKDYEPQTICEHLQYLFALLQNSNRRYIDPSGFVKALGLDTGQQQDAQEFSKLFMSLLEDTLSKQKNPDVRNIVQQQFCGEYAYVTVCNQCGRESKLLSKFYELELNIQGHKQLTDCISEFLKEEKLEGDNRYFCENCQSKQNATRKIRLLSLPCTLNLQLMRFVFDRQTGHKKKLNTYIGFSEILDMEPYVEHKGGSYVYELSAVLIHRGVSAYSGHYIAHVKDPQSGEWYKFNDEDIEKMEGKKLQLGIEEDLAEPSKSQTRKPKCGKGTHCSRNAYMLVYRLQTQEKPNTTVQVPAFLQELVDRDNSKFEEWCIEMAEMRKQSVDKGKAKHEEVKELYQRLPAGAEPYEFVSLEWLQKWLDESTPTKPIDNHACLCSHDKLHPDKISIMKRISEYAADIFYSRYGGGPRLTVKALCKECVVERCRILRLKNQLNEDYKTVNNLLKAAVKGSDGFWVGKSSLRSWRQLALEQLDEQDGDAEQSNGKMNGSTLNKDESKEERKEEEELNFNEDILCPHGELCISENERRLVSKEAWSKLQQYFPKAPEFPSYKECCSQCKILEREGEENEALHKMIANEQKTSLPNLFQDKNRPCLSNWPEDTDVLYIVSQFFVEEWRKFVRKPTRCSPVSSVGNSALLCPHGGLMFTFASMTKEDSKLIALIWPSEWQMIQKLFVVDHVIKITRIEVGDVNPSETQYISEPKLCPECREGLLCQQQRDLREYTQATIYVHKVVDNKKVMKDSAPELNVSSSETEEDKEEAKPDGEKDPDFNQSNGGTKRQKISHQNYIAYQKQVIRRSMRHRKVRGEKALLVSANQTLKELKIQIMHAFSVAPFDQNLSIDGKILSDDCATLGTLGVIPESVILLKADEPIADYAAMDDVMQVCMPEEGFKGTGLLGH
Method in brief: as §1

USP5 = target: T4, USP5 (UniProt P45974)
T4 sequence (whole entry): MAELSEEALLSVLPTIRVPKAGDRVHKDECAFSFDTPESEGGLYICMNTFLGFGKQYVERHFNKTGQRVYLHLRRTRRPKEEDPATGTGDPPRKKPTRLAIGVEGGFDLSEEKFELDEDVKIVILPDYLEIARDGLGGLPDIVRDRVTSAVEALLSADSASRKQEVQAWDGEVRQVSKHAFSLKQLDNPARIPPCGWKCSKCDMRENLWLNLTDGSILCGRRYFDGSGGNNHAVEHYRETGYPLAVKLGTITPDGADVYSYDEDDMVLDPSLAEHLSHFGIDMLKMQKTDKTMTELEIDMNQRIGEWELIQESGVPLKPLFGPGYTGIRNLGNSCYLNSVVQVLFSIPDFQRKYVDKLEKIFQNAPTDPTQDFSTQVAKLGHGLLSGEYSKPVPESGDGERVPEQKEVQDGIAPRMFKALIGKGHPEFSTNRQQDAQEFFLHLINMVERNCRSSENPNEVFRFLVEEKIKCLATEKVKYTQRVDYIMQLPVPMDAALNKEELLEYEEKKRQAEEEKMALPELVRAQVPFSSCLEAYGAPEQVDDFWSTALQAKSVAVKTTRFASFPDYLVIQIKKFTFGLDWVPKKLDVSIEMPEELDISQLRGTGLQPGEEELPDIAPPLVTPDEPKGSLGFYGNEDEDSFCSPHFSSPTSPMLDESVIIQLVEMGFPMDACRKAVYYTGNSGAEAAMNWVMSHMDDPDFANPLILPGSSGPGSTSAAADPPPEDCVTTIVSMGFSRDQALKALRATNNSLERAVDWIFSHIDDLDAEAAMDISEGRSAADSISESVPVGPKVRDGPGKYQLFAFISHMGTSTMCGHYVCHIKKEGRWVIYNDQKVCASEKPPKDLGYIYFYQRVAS
Method in brief: as §1

USP54 = USP54 (UniProt Q70EL1)
Method in brief: as §1

USP7 = USP7 (UniProt Q93009)
Sequence of USP7 (Q93009 whole entry, looked up): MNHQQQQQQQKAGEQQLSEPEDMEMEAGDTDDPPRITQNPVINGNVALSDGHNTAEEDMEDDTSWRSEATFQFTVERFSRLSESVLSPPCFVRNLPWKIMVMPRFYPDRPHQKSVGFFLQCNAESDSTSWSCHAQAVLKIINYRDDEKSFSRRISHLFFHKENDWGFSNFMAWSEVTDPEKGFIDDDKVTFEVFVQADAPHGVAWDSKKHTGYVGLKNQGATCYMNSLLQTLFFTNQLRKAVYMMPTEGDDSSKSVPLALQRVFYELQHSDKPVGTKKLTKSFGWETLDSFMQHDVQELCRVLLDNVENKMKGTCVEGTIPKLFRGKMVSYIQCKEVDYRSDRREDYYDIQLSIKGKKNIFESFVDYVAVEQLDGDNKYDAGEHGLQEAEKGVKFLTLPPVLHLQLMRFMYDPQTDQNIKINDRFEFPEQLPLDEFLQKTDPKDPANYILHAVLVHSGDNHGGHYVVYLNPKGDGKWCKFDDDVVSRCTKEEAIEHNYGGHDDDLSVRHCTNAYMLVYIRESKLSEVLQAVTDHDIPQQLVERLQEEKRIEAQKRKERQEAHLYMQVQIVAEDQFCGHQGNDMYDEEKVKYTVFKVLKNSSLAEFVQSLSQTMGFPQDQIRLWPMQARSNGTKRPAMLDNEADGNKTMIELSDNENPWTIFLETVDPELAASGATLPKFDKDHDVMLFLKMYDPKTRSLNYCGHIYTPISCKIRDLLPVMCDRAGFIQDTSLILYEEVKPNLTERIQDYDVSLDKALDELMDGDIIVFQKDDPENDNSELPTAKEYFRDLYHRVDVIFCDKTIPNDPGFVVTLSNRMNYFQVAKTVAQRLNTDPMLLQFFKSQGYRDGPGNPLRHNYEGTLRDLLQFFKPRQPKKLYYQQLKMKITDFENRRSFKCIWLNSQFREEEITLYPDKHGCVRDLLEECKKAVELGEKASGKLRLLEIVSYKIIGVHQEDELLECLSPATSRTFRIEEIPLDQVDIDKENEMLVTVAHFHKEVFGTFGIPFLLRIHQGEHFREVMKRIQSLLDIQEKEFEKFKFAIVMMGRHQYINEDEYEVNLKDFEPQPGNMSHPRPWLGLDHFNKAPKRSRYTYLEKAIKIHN
Method in brief: as §1

USP8 = target: T5, USP8 (UniProt P40818)
T5 sequence (whole entry): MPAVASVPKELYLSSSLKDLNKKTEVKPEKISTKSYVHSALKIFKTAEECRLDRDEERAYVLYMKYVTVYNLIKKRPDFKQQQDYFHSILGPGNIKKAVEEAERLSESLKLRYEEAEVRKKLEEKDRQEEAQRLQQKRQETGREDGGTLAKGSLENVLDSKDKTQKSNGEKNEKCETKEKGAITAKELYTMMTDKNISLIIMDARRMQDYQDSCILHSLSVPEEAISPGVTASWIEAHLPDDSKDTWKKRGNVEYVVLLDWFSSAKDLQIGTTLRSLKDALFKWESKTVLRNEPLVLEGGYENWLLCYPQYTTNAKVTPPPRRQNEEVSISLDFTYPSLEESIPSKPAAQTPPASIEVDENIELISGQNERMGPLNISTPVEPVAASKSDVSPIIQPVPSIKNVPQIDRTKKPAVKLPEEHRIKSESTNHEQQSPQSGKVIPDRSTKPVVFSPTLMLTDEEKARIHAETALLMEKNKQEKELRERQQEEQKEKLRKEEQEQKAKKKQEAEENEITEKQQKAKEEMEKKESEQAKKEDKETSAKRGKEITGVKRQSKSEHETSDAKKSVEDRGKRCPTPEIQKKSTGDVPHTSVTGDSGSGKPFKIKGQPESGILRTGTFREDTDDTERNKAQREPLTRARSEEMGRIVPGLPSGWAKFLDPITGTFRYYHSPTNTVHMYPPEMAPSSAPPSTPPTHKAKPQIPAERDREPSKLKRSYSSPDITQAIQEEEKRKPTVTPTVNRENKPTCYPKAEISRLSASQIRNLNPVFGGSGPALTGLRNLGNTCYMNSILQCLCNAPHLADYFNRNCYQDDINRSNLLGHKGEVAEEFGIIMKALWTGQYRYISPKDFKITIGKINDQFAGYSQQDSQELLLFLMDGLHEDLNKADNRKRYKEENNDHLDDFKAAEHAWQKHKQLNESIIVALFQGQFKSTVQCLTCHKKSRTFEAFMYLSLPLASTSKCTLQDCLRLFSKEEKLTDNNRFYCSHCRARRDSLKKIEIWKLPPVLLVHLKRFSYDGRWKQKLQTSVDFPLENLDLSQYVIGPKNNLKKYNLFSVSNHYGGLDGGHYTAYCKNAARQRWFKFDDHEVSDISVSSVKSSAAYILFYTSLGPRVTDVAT
Method in brief: as §1

USP9X = USP9X (UniProt Q93008)
Sequence of USP9X (Q93008 whole entry): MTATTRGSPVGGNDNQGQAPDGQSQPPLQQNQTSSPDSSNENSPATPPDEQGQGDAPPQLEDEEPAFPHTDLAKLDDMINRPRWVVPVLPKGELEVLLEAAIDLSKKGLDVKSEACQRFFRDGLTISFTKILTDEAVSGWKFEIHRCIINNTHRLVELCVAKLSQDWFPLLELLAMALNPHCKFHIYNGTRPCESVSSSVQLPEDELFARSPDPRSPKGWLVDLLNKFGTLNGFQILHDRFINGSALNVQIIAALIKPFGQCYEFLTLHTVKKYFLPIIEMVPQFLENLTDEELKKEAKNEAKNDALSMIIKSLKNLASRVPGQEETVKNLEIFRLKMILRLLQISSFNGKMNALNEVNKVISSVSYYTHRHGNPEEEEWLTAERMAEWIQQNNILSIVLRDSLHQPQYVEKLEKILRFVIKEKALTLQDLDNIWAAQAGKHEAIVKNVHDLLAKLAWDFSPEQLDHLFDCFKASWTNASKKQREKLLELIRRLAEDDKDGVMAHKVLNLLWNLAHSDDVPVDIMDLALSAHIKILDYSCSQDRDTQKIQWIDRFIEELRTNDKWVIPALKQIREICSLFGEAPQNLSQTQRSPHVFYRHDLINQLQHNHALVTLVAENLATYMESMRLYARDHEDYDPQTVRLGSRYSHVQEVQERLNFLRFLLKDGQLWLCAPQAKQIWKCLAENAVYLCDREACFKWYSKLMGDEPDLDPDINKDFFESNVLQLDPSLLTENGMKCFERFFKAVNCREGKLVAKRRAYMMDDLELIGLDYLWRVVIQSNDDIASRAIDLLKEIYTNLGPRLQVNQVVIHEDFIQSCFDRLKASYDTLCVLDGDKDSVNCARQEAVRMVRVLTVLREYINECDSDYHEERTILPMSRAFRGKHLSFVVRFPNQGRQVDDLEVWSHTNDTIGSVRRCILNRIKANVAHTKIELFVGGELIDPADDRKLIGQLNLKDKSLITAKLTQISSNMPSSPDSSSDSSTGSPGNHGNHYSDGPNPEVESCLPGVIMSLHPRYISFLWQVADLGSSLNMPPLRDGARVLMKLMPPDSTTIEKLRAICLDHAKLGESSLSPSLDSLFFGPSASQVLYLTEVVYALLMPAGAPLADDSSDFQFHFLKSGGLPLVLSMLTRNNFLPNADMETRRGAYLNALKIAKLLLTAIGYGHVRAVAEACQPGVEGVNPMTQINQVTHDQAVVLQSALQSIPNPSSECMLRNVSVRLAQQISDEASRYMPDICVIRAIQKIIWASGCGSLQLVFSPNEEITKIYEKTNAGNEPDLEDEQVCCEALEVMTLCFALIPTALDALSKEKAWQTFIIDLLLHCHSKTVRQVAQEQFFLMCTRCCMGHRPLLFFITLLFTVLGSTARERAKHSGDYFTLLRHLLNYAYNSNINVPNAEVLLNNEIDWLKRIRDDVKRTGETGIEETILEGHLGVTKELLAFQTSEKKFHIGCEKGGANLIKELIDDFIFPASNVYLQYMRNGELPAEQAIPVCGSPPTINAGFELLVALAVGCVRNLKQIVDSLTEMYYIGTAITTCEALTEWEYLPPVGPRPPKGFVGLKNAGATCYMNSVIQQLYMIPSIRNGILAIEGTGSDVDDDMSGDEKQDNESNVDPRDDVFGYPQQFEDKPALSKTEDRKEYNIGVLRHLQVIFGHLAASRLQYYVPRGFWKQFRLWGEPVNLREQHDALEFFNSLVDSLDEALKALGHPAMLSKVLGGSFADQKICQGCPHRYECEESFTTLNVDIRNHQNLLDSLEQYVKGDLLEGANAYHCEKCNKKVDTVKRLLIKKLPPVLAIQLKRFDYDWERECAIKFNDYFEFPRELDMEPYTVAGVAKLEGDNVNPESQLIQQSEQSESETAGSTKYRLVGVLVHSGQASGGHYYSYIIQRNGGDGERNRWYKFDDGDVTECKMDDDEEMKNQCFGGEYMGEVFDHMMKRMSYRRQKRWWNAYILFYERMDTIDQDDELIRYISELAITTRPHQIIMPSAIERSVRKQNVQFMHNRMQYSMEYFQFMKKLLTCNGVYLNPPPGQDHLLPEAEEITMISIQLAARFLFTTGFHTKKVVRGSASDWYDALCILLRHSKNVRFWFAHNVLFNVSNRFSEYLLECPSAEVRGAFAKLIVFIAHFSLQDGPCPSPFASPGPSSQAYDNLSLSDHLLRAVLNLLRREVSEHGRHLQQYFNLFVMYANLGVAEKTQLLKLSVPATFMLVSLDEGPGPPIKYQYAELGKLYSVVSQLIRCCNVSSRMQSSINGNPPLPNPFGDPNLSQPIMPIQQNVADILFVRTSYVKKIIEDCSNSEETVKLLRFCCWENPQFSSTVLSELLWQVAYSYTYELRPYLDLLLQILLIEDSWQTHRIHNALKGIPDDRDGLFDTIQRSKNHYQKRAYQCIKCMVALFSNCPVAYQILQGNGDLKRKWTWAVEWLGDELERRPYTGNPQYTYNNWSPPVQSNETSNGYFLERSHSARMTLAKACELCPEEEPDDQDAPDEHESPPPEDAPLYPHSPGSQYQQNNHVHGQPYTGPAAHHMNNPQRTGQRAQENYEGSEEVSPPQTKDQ
Method in brief: as §1

UniProt O00487 = target: UniProt O00487
Sequence of UniProt O00487 (O00487 whole entry): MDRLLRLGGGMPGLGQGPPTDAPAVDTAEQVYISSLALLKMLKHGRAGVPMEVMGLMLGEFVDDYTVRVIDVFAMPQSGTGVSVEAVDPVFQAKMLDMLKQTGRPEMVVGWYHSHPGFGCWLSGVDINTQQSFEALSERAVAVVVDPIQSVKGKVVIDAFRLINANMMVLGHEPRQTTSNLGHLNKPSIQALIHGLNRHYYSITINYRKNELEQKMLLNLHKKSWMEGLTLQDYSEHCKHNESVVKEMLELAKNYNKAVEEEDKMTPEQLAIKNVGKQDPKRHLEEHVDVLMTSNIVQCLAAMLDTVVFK
Method in brief: as §1

Measured: log2 ratio of Biotin-Ahx-Ub-VS probe labelling

O=C(CCl)NCCc1cccc2ccccc12
inactive: USP42 0.608 | USP46 -0.0148 | USP47 0.102 | USP48 -0.131 | USP5 0.258 | USP54 -0.0844 | USP7 -0.217 | USP8 -0.118 | USP9X 0.0346 | UniProt O00487 0.00956
